From PubChem BioAssay AID449762 (Southern Research Specialized Biocontainment Screening …, 2010)
Among all 330,000 compounds or so, about 1,900 (0.58%) were called active. Inconclusive results (about 4%) are left out. These entries were drawn from the full list. Measured potencies and affinities stand elsewhere. Unmarked numbers belong to inactive results. No stated cut-off is given here; in the data, inconclusive means inhibition above about 70% without an active follow-up result; inactive means below that.

Experiment: M. tuberculosis growth inhibition, HTS (AID 449762);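 further: bacterial growth assessed after seven days of incubation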
Details: M. tuberculosis H37Rv growth inhibition, 7H9 media; at 25 µM; stronger effect = higher value

SMILES | inhibition [%]
CCc1cc(C(=O)Nc2ccccc2)cs1 | -4.05
CCOC(=O)Nc1ccc(C)cc1Br | -1.99
COc1ccc(NC(=O)c2nc[nH]c2C(=O)N(C)Cc2ccccc2)cc1 | 9.08
NC1=NC(=O)/C(=C/C=C/c2cccs2)S1 | 18.7
COc1ccc(C(=O)Nc2c(N)nc(SCC(=O)NCC3CCCO3)[nH]c2=O)cc1 (centres undefined) | 11.2
CCN(CC)C(=O)c1sc2nc(Cc3ccccc3)[nH]c(=O)c2c1C | 4.02
CCN(CC)C(=O)c1sc2nc(-c3ccncc3)[nH]c(=O)c2c1C | -4.66
COc1ccc(-n2c(O)c(/C=C3\C=Nc4ccc(Br)cc43)c(=O)[nH]c2=O)c(OC)c1 | -3.48
CCn1c(CSc2nnc(-c3ccc4c(c3)OCO4)o2)nc2cc(S(=O)(=O)N(C)C)ccc21 | -2.02
O=C(c1cc(-c2cccc(Cl)c2)nc2ccccc12)N1CCCC1 | 4.01
COc1ccc(C2CC(c3c(-c4ccccc4)c4cc(Cl)ccc4[nH]c3=O)=NN2S(C)(=O)=O)cc1OC (centres undefined) | 7.95
COc1ccc(OC)c(C2CC(c3c(-c4ccccc4)c4cc(Cl)ccc4[nH]c3=O)=NN2S(C)(=O)=O)c1 (centres undefined) | 44.4
O=C(NCc1cccnc1)c1noc2c1CCCC2 | -1.71
CCOC(=O)c1nsnc1NCCCl | 4.35
COc1cccc(/C(C)=N/Nc2ccc(S(=O)(=O)N3CCCCC3)cn2)c1 | -2.89
C/C(=N\Nc1ccc(S(=O)(=O)N2CCCCC2)cn1)c1ccc(O)cc1 | -0.43
CC(=O)Nc1ccc(S(=O)(=O)Nc2ccccc2N2CCOCC2)cc1 | 5.3
CCCN(CCC)CCCNC(=O)c1cn(CC)c2ccc(S(=O)(=O)N3CCOCC3)cc2c1=O | 3.73
CCCCN(C)CCCNC(=O)c1cn(CC)c2ccc(S(=O)(=O)N3CCOCC3)cc2c1=O | 3.29
Cc1ccc(S(=O)(=O)n2nc(OC(=O)c3ccccc3F)cc2N)cc1 | 1.24
O=c1[nH]nnc2sc3c(c12)CCCC3 | 1.62
COc1cc(NS(=O)(=O)c2ccc(NC(=S)NC(=O)c3sc4ccccc4c3Cl)cc2)nc(OC)n1 | -0.21
COc1ccc(C(=O)C2CCN(CC(=O)Nc3ccc(C)cc3)CC2)cc1 | 8.88
Cc1ccc(-c2csc(NC(=O)CN3CCC(C(N)=O)CC3)n2)cc1 | 2.15

SMILES | inhibition [%]
O=c1c(O)c(-c2ccc3c(c2)OCO3)oc2ccccc12 | 35.4
Cc1ccc(-c2oc3ccccc3c(=O)c2O)cc1 | 27.6
CCOC(=O)CNC(=O)CNC(=O)c1ccc(OCC(C)C)cc1 | 22.7
CCOC(=O)c1sc2c(c1C)C(c1cccs1)C1=C(CCCC1=O)N2 (centres undefined) | 11.9
Cn1c(=O)c2c(nc(NCc3ccc4c(c3)OCO4)n2C)n(C)c1=O | -2.77
COc1ccccc1CCNC(=O)C(=O)Nc1cc2c3c(c1)CC(=O)N3CCC2 | 57.3
O=C(CSc1nnc(CNC(=O)c2ccccc2)o1)c1ccc(Cl)cc1 | 1.96
O=C(O)CCSc1ccccn1 | -6.45
O=C(O)CSc1ccccn1 | 2.15
COC(=O)CC1C(=O)NCCN1C(=O)c1ccc([N+](=O)[O-])cc1 (centres undefined) | -0.41
O=S(=O)(Nc1ccc(Cl)cn1)c1ccc(F)cc1 | -1.48
COc1cc2c(cc1NC(=O)COC(=O)[C@@H](NS(=O)(=O)c1ccccc1)C(C)C)oc1ccccc12 | 6.17
Clc1ccc(N2CCNCC2)nn1 | -10.1
Cc1onc(-c2ccccc2Cl)c1C(=O)Nc1cccc2cccnc12 | 14.3
COc1cc(NC(=O)c2c(-c3ccccc3Cl)noc2C)c2ncccc2c1 | -6.92
Cn1cc(S(=O)(=O)N2CCC3(CC2)OCCO3)c(=O)n(C)c1=O | -0.14
CC1=C(C(=O)OCc2ccccc2)C(c2cccc(F)c2)NC(=O)N1 (centres undefined) | -8.13
Cc1cccc(-n2ncc3c2CCCC3NC(=O)C2=CC(=O)CC(C)(C)O2)c1C (centres undefined) | -0.85
Cc1ccc(N(CC(=O)Nc2cc(C)cc(C)c2)S(=O)(=O)c2c(C)noc2C)cc1 | 6.89
O=C(OCC(=O)C12CC3CC(CC(C3)C1)C2)c1ccccc1O | 6.66
Cc1cc(C)cc(NC(=O)c2cccn2-c2ncc(C(F)(F)F)cc2Cl)c1 | 6.22
CN(C)C(=O)c1cccn1-c1ncc(C(F)(F)F)cc1Cl | -4.51
NC(=O)CCNC(=O)c1ccc(Cl)cc1 | -5.92
Cc1ccc(NC(=O)CN2C(=O)C3CC=CCC3C2=O)cc1S(=O)(=O)N1CCOCC1 (centres undefined) | -2.53

SMILES | inhibition [%]
COC(=O)N/N=C(C)/C=C/c1ccccc1 | -8.99
CC(/C=C/c1ccccc1)=N\NC(=S)NC(C)C | 28.1
Cc1ncc(CSc2nnnn2-c2ccccc2)c(N)n1 | 1.43
O=C(O)Cn1c(SCc2ccccc2)nc2ccccc21 | 2
O=C(O)CCn1c(SCc2ccccc2)nc2ccccc21 | 2.64
COC(=O)C1=C(c2ccc(OC)c(OC)c2)C[C@@H]2CC[C@H]1N2C(=O)NC1Cc2ccccc2C1 | -10
Cc1ccc(C(=O)Nc2ccccc2NC(=O)c2ccc(C)o2)o1 | 7.31
Cc1cc(C(=O)CSc2nnc(N)s2)c(C)n1CCc1ccc(Cl)cc1 | 9.47
Cc1cc(C(=O)CSc2nnnn2C)c(C)n1CCc1ccc(Cl)cc1 | 4.63
COc1ccc(/C=N/Nc2nc(N3CCCC3)nc(N3CCCC3)n2)cc1 | -3.33
Oc1ccc(/C=N/Nc2cc(N3CCCC3)nc(N3CCCC3)n2)cc1 | 4.32
CCN(CC)C(=O)CSc1nc2[nH]ncc2c(=O)[nH]1 | -0.87
COc1cc2[nH]c3ccccc3c2cc1C | -8.31
Cc1ccc(C)c2c1[nH]c1ccccc12 | 6.73
O=c1oc(CCO)cc2ccc(Br)cc12 | 9.08
COc1ccccc1NC(=O)c1c[nH]c2ccccc12 | 0.76
O=C(CCN1C(=O)/C(=C/C=C/c2ccccc2)SC1=S)Nc1ccccn1 | -4.47
Cc1ccc(/C=C2\SC(=S)N(CCCC(=O)Nc3ccccn3)C2=O)cc1 | 0.58
O=C(CCN1C(=O)/C(=C/c2ccccc2Cl)SC1=S)N1CCOCC1 | 69
CN1CCN(C(=O)CCN2C(=O)/C(=C/c3ccccc3Cl)SC2=S)CC1 | 49.8
COC(=O)c1ccc(NC(=S)NC(=O)c2cccnc2)cc1 | -0.36
COc1ccccc1-n1c(O)c(C=NCCN2CCNCC2)c(=O)[nH]c1=O | -7.53
COC(=O)c1ccc(NC(=O)c2ccc3nccnc3c2)cc1 | -7.47
CCN(CC)S(=O)(=O)c1ccc(S(=O)(=O)Nc2c(C)nn(C)c2C)cc1 | -5.92

SMILES | inhibition [%]
COc1ccc(-c2c(C(F)(F)F)oc3cc(OCC(=O)Nc4ccccc4C(F)(F)F)ccc3c2=O)cc1OC | 10.6
CSc1nncc(-c2ccccc2)n1 | -0.45
O=C(Cc1ccc(F)cc1)N1CCC(N2CCC(C(=O)N3CCOCC3)CC2)CC1 | 4.87
CCCCn1nnc(NC(=O)CCC)n1 | -12.6
OC1(c2ccccc2)CCN(Cc2ccccc2)C2CCCCC21 (centres undefined) | -3.63
OC(c1ccccc1)C1CN(Cc2ccccc2)CCC1(O)c1ccccc1 (centres undefined) | 2.62
CN1C(C(=O)NCc2ccc(OC(F)(F)F)cc2)CC2Cn3c(nc4ccccc43)C21 (centres undefined) | -3.09
CN1C(C(=O)NCc2ccc(OC(F)(F)F)cc2)CC2Cn3c(nc4cc5ccccc5cc43)C21 (centres undefined) | 57.5
Cc1ccc(S(=O)(=O)N[C@H](C(=O)N2CCC(C(=O)N[C@@H](CCC(N)=O)C(=O)O)CC2)C(C)C)cc1 | -8.96
CN1CCN2c3ncccc3Cc3ccccc3[C@@H]2C1 | 8.88
CN1CCN2c3ncccc3Cc3ccccc3C2C1 (centres undefined) | -1.61
O=C(c1cc(C(=O)N2CCOCC2)c2nc3ccccc3n2c1)c1ccccc1O | 1.28
COc1ccc(C(=O)CSc2nnc(CNc3ccc(F)cc3)o2)cc1 | 15.6
COc1ccc(C(=O)CSc2nnc(CNc3ccc(C)cc3C)o2)cc1 | -7.42
C=CCNC(=O)COC(=O)c1ccc(Sc2nncn2C)c([N+](=O)[O-])c1 | -2.55
COc1ccc(CC(=O)N(Cc2ccccc2)c2ccc(C)cc2)cc1S(=O)(=O)N1CCOCC1 | 4.3
CCOC(=O)CCc1cnccc1-c1cccc(OC)c1O | 4.79
CCCN1C(=O)N(c2cccc(C)c2)C(C)(O)CC1(C)C (centres undefined) | 0.42
O=C(c1cccc(C(F)(F)F)c1)N1CCN(C2CCCCC2)CC1 | 6.41
CN(C)CC/C=C1/c2ccccc2Sc2ccc(Cl)cc21 | 39
CC[N+](C)(C)CC/C=C1/c2ccccc2Sc2ccc(Cl)cc21 | -9.06
CN(CCOc1ccc(-c2ccn(S(=O)(=O)c3ccc(Cl)cc3)n2)cc1)c1ccccn1 | 7.05
